High-throughput results: PubChem BioAssay, several laboratories
Only some compounds are listed: those with a hit (about 2.1% of all), similar ones and a draw of the others.
ABCB6 inh 2: inhibitors of human ABC transporter ABCB6; Q9NP58; K562-ABCB6 porphyrin accumulation, flow cytometry, 1 h; hits give low values; fluorescence ratio to DMSO, % at 10 µM; 0.19% of 360,000 active; AID 602162;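 active = fluorescence ratio to DMSO below 75%, the collection mean minus 3 SD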;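 also: signal is porphyrin accumulated inside mitochondria; lower ratio means ABCB6 inhibition with less porphyrin fluorescence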
SMARCA2 activ: activators of SMARCA2 function. 1% of 370,000 active. MG213 cells, MMTV-luciferase reporter, dexamethasone, overnight. activation, % at 9.1 µM. AID 652017; in the data active = activation above about 7.8%
MsrA inhibitor: bovine MsrA inhibition | purified bovine MsrA, absorbance read-out | inhibition, % at 15.5 µM | 0.75% of 360,000 active | AID 651718; in the data active = inhibition above about 4.5%
MsrA act: activates bovine MsrA enzyme | purified bovine MsrA, absorbance read-out | activation, % at 10.6 µM | 0.3% of 360,000 active | AID 602163; in the data active = activation above about 7.5%
SMARCA2 act conf: SMARCA2 activation, confirmation screen | 30% of 3,500 active | MG213 cells, MMTV-luciferase with dexamethasone, luminescence, overnight; MG213 cells expressing E1A, Rb sequestered; DMSO wells 0%, reference activator 100% | AID 652260 | shares compounds with SMARCA2 activ | activation, % at 9.1 µM;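 active = activation above its plate's cutoff, the mean activation of tested wells plus 3 SD, cut at about 7.9% in these data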
GAL4-VP16 Luc: GAL4-VP16 reporter activation counter-screen; shares compounds with SMARCA2 activ; HEK293 GAL4-VP16 pG5luc reporter, luciferase luminescence; scaled: DMSO wells 0%, SAHA wells 100%; activation, % at 9.1 µM; 41% of 3,500 active;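 active = activation above the solvent-only control well mean plus 3 SD, averaged across control plates, cut at about 5.2% in these data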
Each line names hits and unclear results; the compound was inactive in the other large screens (follow-up assays come after a bar, where shown).

CCCCC(=O)Nc1cc(C(=O)NCCc2ccccc2)ccc1Cl	SMARCA2 activ 8.2 | SMARCA2 act conf inactive | GAL4-VP16 Luc 8.8
Cn1nnnc1SCC(=O)Nc1nc2c(s1)CCCC2	SMARCA2 activ 11.5 | SMARCA2 act conf inactive | GAL4-VP16 Luc 9.0
Cc1ccc(-c2nnc(-c3cc(C)on3)o2)cc1	SMARCA2 activ 9.0 | SMARCA2 act conf inactive | GAL4-VP16 Luc 9.2
C#CCN1CC(N(C)CCOC(=O)c2cc3ccccc3[nH]2)CS1(=O)=O (stereo not drawn)	none (no result: ABCB6 inh 2, MsrA inhibitor, MsrA act)
COc1ccc2c(c1OC)C(=O)N(c1ccc(C)cc1)C2	SMARCA2 activ 9.4 | SMARCA2 act conf 13.7 | GAL4-VP16 Luc 8.4
Clc1ccc(/C=N/Nc2nc(Cl)nc3ccccc23)cc1	SMARCA2 activ 11.9 | SMARCA2 act conf inactive | GAL4-VP16 Luc inactive
O=C(O)CC1S/C(=N\N=C2CCCCCCC2)N(c2ccccc2)C1=O (stereo not drawn)	none
O=C(NCCc1ccccc1)c1ccc(-c2ccc(F)c(F)c2)c2ccoc12	none
COCCCN1C(=O)C(CC(=O)NC2CCCCC2)CC(C(=O)N2CCCCCC2)=C1C (stereo not drawn)	none
Cc1c(Cl)cccc1NC(CC(=O)c1ccccc1)C(=O)O (stereo not drawn)	SMARCA2 activ 9.7 | SMARCA2 act conf inactive | GAL4-VP16 Luc inactive
CC1(c2ccc3ccccc3c2)NC(=O)N(CC(=O)NCc2cccs2)C1=O (stereo not drawn)	SMARCA2 activ 9.6 | SMARCA2 act conf inactive | GAL4-VP16 Luc inactive
Cc1ccc([N+](=O)[O-])cc1-c1ccc(/C=C(\C#N)c2[nH]nc(N)c2C#N)o1	SMARCA2 activ 9.5 | SMARCA2 act conf inactive | GAL4-VP16 Luc 11.6
CC(C)[C@H](NC(=O)OC(C)(C)C)C(=O)N1CCC(Oc2cccnc2)CC1	none (no result: ABCB6 inh 2, MsrA inhibitor, MsrA act)
CC(C)(C)Cc1c(-c2cccc(Cl)c2)nc2ccc(Cl)cn12	none
Cc1ccccc1OCc1nc2ccccc2[nH]1	SMARCA2 activ 8.9 | SMARCA2 act conf inactive | GAL4-VP16 Luc 14
CCN(C(=O)CN(C1=NC2CS(=O)(=O)CC2S1)c1ccc(OC)cc1)c1cccc(C)c1 (stereo not drawn)	none
CC[C@H](CCCCCCCn1ccc2ccccc21)CCC(=O)N(c1ccccc1)c1ccccc1	none (no result: ABCB6 inh 2, MsrA inhibitor, MsrA act)
CCOC(=O)c1cnc(SCC(=O)c2ccccc2)nc1N	SMARCA2 activ 14.1 | SMARCA2 act conf 13.5 | GAL4-VP16 Luc 9.0
CCOC(=O)c1nn(-c2ccc3ccccc3c2)cc1O	SMARCA2 activ 8.2 | SMARCA2 act conf inactive | GAL4-VP16 Luc 5.6
CC(C)(C)OC(=O)CNC(=O)c1[nH]cnc1C(=O)NCCCCCN	none
C/C(=N\Nc1ccc(Cl)c(C(=O)O)c1)c1ccccn1	SMARCA2 activ 13 | SMARCA2 act conf inactive | GAL4-VP16 Luc inactive
C=CCNc1ccc(C(=O)O)cc1	SMARCA2 activ 9.7 | SMARCA2 act conf inactive | GAL4-VP16 Luc inactive
O=C1CS/C(=N/N=C/c2ccncc2)N1	none
Cc1ocnc1C(=O)Nc1ccc(Cl)cc1	SMARCA2 activ 9.3 | SMARCA2 act conf inactive | GAL4-VP16 Luc inactive
Cc1nn2c(N3CCN(C)CC3)cc(C(C)(C)C)nc2c1-c1ccccc1	none
CC(C)CCN1CC(C(=O)NCCC2=CCCCC2)CC1=O (stereo not drawn)	SMARCA2 activ 8.1 | SMARCA2 act conf inactive | GAL4-VP16 Luc inactive
CNc1nnc(-c2cc3cc(Cl)ccc3oc2=O)s1	SMARCA2 activ 9.7 | SMARCA2 act conf 10 | GAL4-VP16 Luc 11
CC(C)(C)c1ccc(/C=N/Nc2cccc(C(=O)O)c2)cc1	none
CC(=O)C1=C(C)N(Cc2ccc(Cl)cc2)C(=S)NC1c1ccccc1 (stereo not drawn)	none (no result: ABCB6 inh 2, MsrA act)
COCC#Cc1ccc(CC[C@H]2O[C@H]3CC[C@H](CO)O[C@H]3C[C@H]2n2cc(C(C)(C)O)nn2)cc1	none (no result: ABCB6 inh 2, MsrA inhibitor, MsrA act)
COc1ccc(NC(=O)N2CCC(N(C)CCC(C)C)CC2)cc1OC	none (no result: ABCB6 inh 2, MsrA inhibitor, MsrA act)
CCN(CC)C(=S)SCC(=O)Nc1nc(=O)c2ccccc2s1	SMARCA2 activ 8.5 | SMARCA2 act conf inactive | GAL4-VP16 Luc inactive
O=C(Nc1nnc(-c2ccc(F)cc2)o1)c1cc(Cl)sc1Cl	none
Cc1ccc2nc(-c3ccc(NC(=O)CSc4nnc(-c5cc(-c6ccc(F)cc6)n[nH]5)n4N)cc3)sc2c1	none (no result: ABCB6 inh 2, MsrA inhibitor, MsrA act)
